The panel holds about 83,000 compounds, 20% with a hit somewhere; the sample as a whole holds those more often.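 Treatment: one concentration, 48 hours, 96-well format. Scoring: percent growth, with anything below 10 considered active.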 Activity calls are given as the source filed them.
Columns and labels:
Experiment in all cases: NCI-60 one-dose screen, 48 h (100 = growth as untreated, 0 = no growth, -100 = all killed)
Conditions in all cases: 10 µM unless noted
[1] = tested on: HCT-15 colon
[2] = tested on: HT29 colon
[3] = tested on: SNB-75 CNS
[4] = tested on: U251 CNS
[5] = tested on: PC-3 prostate
[6] = tested on: UACC-62 melanoma
[7] = tested on: LOX IMVI melanoma
[8] = tested on: SK-MEL-28 melanoma
[9] = tested on: SK-MEL-5 melanoma
[10] = tested on: SNB-19 CNS

Measured: growth

CCCCCC(=O)Oc1ccc(/C(=C(\C)c2ccc(OC)cc2)c2ccc(OCCN3CCCCC3)cc2)cc1
inactive: [3] 64% | [4] 45.4% | [5] 51.1% | [7] 33.5% | [8] 27.6%
active: [1] 9.94% | [2] 8.71% | [6] 6.92%

COc1ccc(S(=O)(=O)N2CCN(C)CC2)cc1NC(=O)c1[nH]c(C)c2c1CCCCC2=O
inactive: [1] 62.4% | [2] 28.9% | [3] 17.4% | [4] 68% | [9] 43.7% | [6] 25.6% | [7] 29.6% | [8] 72%

CCNc1ncnc2c1cnn2C1CCCO1 (stereo unspecified)
inactive: [1] 106% | [2] 119% | [3] 89.4% | [4] 107% | [9] 105% | [6] 107% | [7] 111% | [8] 107%

COc1ccc(/C=C\c2cc(OC)c(OC)c(OC)c2)cc1OC(=O)c1cccc(Cn2cc(CCOC(=O)[C@H](N)Cc3cn(C)c4ccccc34)nn2)c1
active: [2] 8.6%
inactive: [1] 12.4% | [3] 22.9% | [4] 19.2% | [6] 42.7% | [7] 22.3% | [8] 63.1%

NCCNc1nc(Nc2ccc(-c3nc4ccccc4[nH]3)cc2)c2cn[nH]c2n1
active: [7] -17.8%
inactive: [1] 101% | [2] 62.7% | [3] 71.7% | [10] 66.5%

COc1ccc(CN2c3ccccc3Sc3ccccc32)cc1O
inactive: [1] 33.1% | [3] 26.6% | [4] 18.5% | [5] 26.1% | [7] 43.1%
active: [2] 8.73%

COc1ccc(/C=C/C(=O)c2ccc(O)c(CN3CCN(c4cc5c(cc4F)c(=O)c(C(=O)O)cn5C4CC4)CC3)c2)cc1
active: [3] -5.37% | [9] -23%
inactive: [1] 19.1% | [2] 11.1% | [5] 18.1% | [6] 27.2% | [7] 12.8% | [8] 57.9%

O=C(C(=O)c1ccc2c(c1)OCO2)c1ccc2c(c1)OCO2
inactive: [1] 110% | [2] 103% | [3] 90.3% | [4] 103% | [6] 105% | [7] 106% | [8] 110%

Cn1cc(-c2nonc2-c2c[nH]c3ccccc23)c2cccnc21
inactive: [1] 23.5% | [2] 12.4% | [3] 21.2% | [4] 26% | [9] 26.3% | [6] 41.5% | [7] 43% | [8] 61.5%

CC(C)(C)c1cc(/C=N\NC(=O)/C=C/C=C/c2ccc3c(c2)OCO3)c(O)c(C(C)(C)C)c1
inactive: [1] 63.7% | [2] 92% | [3] 31.9% | [5] 69.1% | [6] 71.5% | [7] 61.7% | [8] 85.8%

O=C(N(c1ccccc1)c1ccccc1)n1ccc2nc(Cl)nc(Cl)c21
inactive: [1] 45.1% | [2] 24.6% | [3] 38.3% | [4] 59.6% | [6] 51.9% | [7] 72.1% | [8] 80.4%

CCc1nc(N)nc(N)c1C#CC(C)c1cc(-c2ccnc(C)c2)c2oc(C)nc2c1 (stereo unspecified)
active: [2] 6.46% | [10] 7.53% | [4] 3.52% | [6] -12.3% | [7] -18.8%
inactive: [1] 10.7% | [5] 16.5% | [8] 41.1%

N#Cc1c(-c2ccc(Cl)cc2)nc(NN=Cc2ccco2)nc1N1CCOCC1
inactive: [1] 80.3% | [2] 87% | [3] 10.3% | [5] 68.3% | [9] 80.9% | [6] 58.2% | [7] 78.7% | [8] 65.9%

O=Nc1c(O)c(Cl)cc2ccccc12
inactive: [1] 87.9% | [2] 83.1% | [10] 88.9% | [4] 65.6% | [5] 66.7% | [6] 77.5% | [7] 72.4% | [8] 92.1%

O=C1/C(=C/c2ccc(OCCCOc3ccc(Cl)cc3)cc2)N=C2SCCCN12
inactive: [1] 63.2% | [2] 76% | [10] 78.5% | [4] 69.6% | [5] 45.5% | [7] 68.3%

Cc1oc(-c2ccc(Cl)cc2Cl)cc1C(=O)Nc1nccs1
inactive: [1] 85.6% | [2] 86.6% | [10] 98.8% | [5] 96.6% | [9] 97.1% | [6] 91.7% | [7] 79.1% | [8] 105%

OC(c1cc2cc(Cl)c(Cl)cc2c2cc(C(F)(F)F)ccc12)C1CCCCN1 (stereo unspecified)
active: [1] -60.7% | [2] -73.6% | [10] -64.1% | [4] -92.3% | [5] -84.8% | [6] -38.4% | [7] -88.2% | [8] -79.1%

COc1cccc2c1C(=O)c1c(O)c3c(c(O)c1C2=O)C[C@](O)(C(=O)CO)C[C@H]3O[C@@H]1C[C@@H](NC(=O)CCCN(C)C2(c3ccc(F)cc3)CC3CCC2C3)[C@H](O)[C@@H](C)O1 (stereo partly specified)
active: [1] 3.39% | [2] -61.2% | [10] -66% | [4] -98% | [5] -76.7% | [7] -94.4%

CC[C@@H]1O[C@H](O[C@@H](c2cnc[nH]2)[C@H](NC(=O)c2nc([C@H](CC(N)=O)NC[C@@H](N)C(N)=O)nc(N)c2C)C(=O)N[C@H](C)[C@H](O)[C@H](C)C(=O)N[C@@H](C(=O)NCCc2nc(-c3nc(C(=O)NCCCCN=C(N)N)cs3)cs2)[C@@H](C)O)[C@H](O[C@@H]2O[C@H](CO)[C@H](O)[C@H](OC(N)=O)[C@@H]2O)[C@H](C)[C@@H]1C
inactive: [1] 45.1% | [2] 53.9% | [10] 45.9% | [4] 35.3% | [5] 71.2% | [6] 37.5% | [8] 87.6%

COc1ccc(C(=O)COc2ccc(/C=C3\COc4ccc(OC)cc4C3=O)cc2)cc1
inactive: [1] 77.5% | [2] 93% | [10] 101% | [4] 84.3% | [9] 74.2% | [6] 85.1% | [7] 80.7% | [8] 94.5%

OCC(O)c1nc2ccc3[nH]ncc3c2c2c1CCCC2 (stereo unspecified)
active: [1] 5.03% | [2] 9.08% | [10] 7.63% | [4] 7.68% | [5] 9.74% | [6] -8.7% | [7] 2.42% | [8] -3.58%

Clc1ccc2c(NCCNc3nc(N4CCOCC4)nc4ccccc34)ccnc2c1
inactive: [1] 15.2% | [5] 34%
active: [2] -69.2% | [10] 5.66% | [4] -93.1% | [6] -64.9% | [7] -83.5% | [8] -47.5%

CC(C)c1c(C(=O)c2ccccc2)c(-c2ccccc2)c(-c2ccc(F)cc2)n1CC[C@@H](O)C[C@@H](O)CC(=O)O
inactive: [1] 47.5% | [2] 106% | [10] 57.4% | [5] 37% | [6] 16.6% | [8] 65.4%

CCN(CC)c1ccc(/C=N\NC(=O)/C=C/C=C/c2ccc3c(c2)OCO3)c(O)c1
inactive: [2] 67.8% | [3] 58.8% | [10] 61% | [4] 43.3% | [5] 40.9% | [6] 29.1% | [7] 18.2% | [8] 52.1%

O=C1NC(=S)N[C@H]1CC(=O)n1cnc2ccccc21
inactive: [1] 99.1% | [2] 111% | [10] 102% | [5] 101% | [6] 93.4% | [7] 88.5% | [8] 111%

COc1cc(C=Nc2oc(-c3ccccc3)c(-c3ccccc3)c2C#N)cc(CN2CCCCC2)c1O
inactive: [1] 95.4% | [2] 102% | [10] 98.6% | [5] 93.2% | [9] 98.4% | [6] 88.4% | [7] 87.7% | [8] 110%

CCCOc1cc2ccccc2cc1C(=O)Nc1nc(NC)c2c(ccc3nccc32)[nH]1
active: [1] -50% | [2] -73.1% | [10] -78.8% | [4] -85.5% | [5] -51.5% | [6] -77.3% | [7] -81% | [8] -84.4%

CSc1nc(NCCN2CCOCC2)c(C#N)c(-c2cccc([N+](=O)[O-])c2)n1
inactive: [1] 97.4% | [2] 106% | [10] 95.2% | [5] 97.4% | [9] 99.3% | [6] 87.4% | [7] 95.9% | [8] 103%

CC(C)(C)CC(C)(C)c1ccc(OCCOCC[N+](C)(C)Cc2ccccc2)cc1
active: [2] -50.5% | [10] -89% | [4] -88.5% | [5] -13.9% | [6] -98.5% | [7] -29.4% | [8] -67%
inactive: [1] 95.2%

Fc1ccc(CNc2cccc3[nH]c(C(F)(F)F)nc23)cc1
inactive: [1] 98.3% | [2] 104% | [10] 79.2% | [4] 80.7% | [9] 96.1% | [6] 79.6% | [7] 99.4% | [8] 89%

Cc1cc(N2CCCCCC2)nc(NC2CCCC(Nc3ccnc4cc(Cl)ccc34)C2)n1 (stereo unspecified)
active: [1] -87.4% | [2] -82.9% | [10] -54.5% | [4] -94.8% | [5] -88.1% | [6] -84.3% | [7] -93.1% | [8] -83.5%

— PubChem BioAssay (NCI)
